Assay outcomes deposited in PubChem by National Center for Advancing Translational Sciences (NCATS).
D3 ag – qHTS of D3 Dopamine Receptor Agonist: qHTS; D(3) dopamine receptor (Homo sapiens), P35462; D3R DiscoveRx beta-arrestin cells, luminescence, 90 min; max activation, %; 410,000 tested, 0.58% active; in the data active = max activation above about 30%; also: 0% is about no effect
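Agonist-mode cell screen: cells plated at 1500/well and incubated overnight at 37 °C, then exposed to library compounds for 90 min at 37 °C. Detection reagent was added for 30–60 min at room temperature, and luminescence was read.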
D3 antag – qHTS of D3 Dopamine Receptor Antagonist: qHTS; D3R cells, DiscoveRx beta-arrestin luminescence, antagonist mode; hits give low values; D(3) dopamine receptor (Homo sapiens), P35462; AID 652054, 2013; max response, negative = inhibition, %; 360,000 tested, 2.5% active; in the data active = max response below about -50%; inconclusive = no clear call, values can overlap the other calls; also: % is scaled to controls: 0 for no effect and ±100 for the full control effect
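Cells expressing the human receptor were seeded at 1500 cells/well, incubated overnight at 37 degrees C in 5% CO2, then exposed to library compounds with dopamine controls for 90 minutes at 37 degrees C before luminescent detection.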
DT40 TDP1 no CPT – qHTS for Inhibitors of human tyrosyl-DNA phosphodiesterase 1 (TDP1): qHTS in cells in absence of CPT; DT40 Tdp1-/- hTDP1 cells, no CPT, ATP luminescence, 48 h; Potency, µM (doses to about 46.2 µM), for the others: top-dose activity change, negative = growth inhibition, actives largely listed as inhibitors; 420,000 tested, 15% active; AID 686978, 2013; also: potency is read from the fitted curve at half-maximal effect; % is scaled to controls: 0 for no effect and ±100 for the full control effect; nearly all actives have a fitted effect of over 55% in size
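No-CPT arm: Tdp1-/-;hTDP1 DT40 cells (400/well) plus compounds, incubated ≥48 hr at 37 °C. Readout CellTiter-Glo luminescence.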
IL1B secr inh – qHTS for Inhibitors of Inflammasome Signaling: IL-1-beta AlphaLISA Primary Screen; THP-1 LPS/ATP IL-1B secretion, AlphaLISA, 16 h; hits give low values; activity change, % at 57.5 µM; 360,000 tested, 4.7% active; AID 743279, 2014; in the data active = activity change below about -50%; inconclusive = mostly about -30% to -49%; also: % is scaled to controls: 0 for no effect and ±100 for the full control effect
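THP-1 cells pretreated 1 hr with compounds (up to 57.5 uM final), then stimulated with LPS (250 ng/mL final) plus ATP (1.25 mM final); secreted IL-1B measured by AlphaLISA after 16 hr, decreased signal indicating inhibition.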
DT40 TDP1 CPT – qHTS for Inhibitors of human tyrosyl-DNA phosphodiesterase 1 (TDP1): qHTS in cells in presence of CPT. 420,000 tested, 12% active. chicken DT40 Tdp1-/-;hTDP1 cells + 20 nM CPT, ATP luminescence, 48 h. Potency, µM (highest dose often 46.2 µM), for inactives: top-dose activity change, negative = growth inhibition, actives largely listed as inhibitors; also: potency is read from the fitted curve at half-maximal effect; % is scaled to controls: 0 for no effect and ±100 for the full control effect; nearly all actives have a fitted effect of over 55% in size
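Chicken DT40 Tdp1-/- cells complemented with human TDP1, 400 cells/well, exposed to compounds plus 20 nM camptothecin for at least 48 h at 37 C; viability read as ATP content by CellTiter-Glo luminescence.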
ClpP mod – qHTS Assay for Activators of ClpP; ATP-dependent Clp protease proteolytic subunit (Bacillus subtilis (strain 168)), P80244; purified B. subtilis ClpP, FRET peptide cleavage, 20 min; Potency, µM (top dose mostly 57.5 µM), without a hit: at the top dose activity change, negative = active; 340,000 tested, 1.9% active; AID 651965, 2013; active = well fitted falling curve with a large enough effect; inconclusive = small, poorly fitted or top-dose-only effect; inactive = no such curve, though single readings can be large or run the other way; also: potency is read from the fitted curve at half-maximal effect; the source files actives as falling curves though it sought activators and does not explain the sign; nearly all actives have a fitted effect of over 65% in size
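FRET quenching reversal measured ClpP activation: 10 microg/mL B. subtilis ClpP at pH 8 with the FRET-FV decapeptide, read at 430 nm after 320 nm excitation. The 20-min minus 0-min signal was scaled between DMSO/no-enzyme wells and ADEP (5.8 microM final).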
The depositor's hits bear a star; ? = inconclusive; . = not tested or not shown. This is a sample that favours compounds with a hit; in the whole collection about 21% have one here. Unless noted, calls follow the shape of the dose curve; as a rule, active = well fitted inhibition curve with a large enough effect; inconclusive = small, poorly fitted or top-dose-only effect; inactive = flat fitted curve, though single readings scatter.

SMILES | D3 ag | D3 antag | DT40 TDP1 no CPT | IL1B secr inh | DT40 TDP1 CPT | ClpP mod
Cc1ccc(S(=O)(=O)c2nnn3c2nc(NCc2ccc4c(c2)OCO4)c2sccc23)cc1 | 2 | . | 13µM* | . | ? | ?
O=C(NCc1ccc(Cl)cc1)C1CCN(c2ncnc3c2nc2n3CCCCC2)CC1 | -4 | . | -2% | . | 1% | -5%
Cc1ccccc1CNC(=O)c1ccc(NC(=O)c2nsc3ccccc23)cc1 | 6 | . | 12µM* | . | 15µM* | ?
CN1CCN(c2nc(-c3ccccc3)nc(-c3ccc(F)cc3)c2C#N)CC1 | -3 | 8 | ? | -61* | ? | .
Cc1[nH]c2ccccc2c1C(=O)CN1CCC(C)CC1 | -5 | -21 | -27% | 6 | -1% | 0%
COc1ccccc1C1CC(c2ccc(C)cc2)Nc2ncnn21 (stereo not drawn) | 10 | 1 | 18µM* | -17 | ? | 0%
O=C(CNc1ccc(Br)cc1)c1ccccc1 | -9 | -9 | 0% | -23 | ? | -1%
CCOC(=O)c1[nH]c2ccc(OCC)cc2c1NC(=O)CN1CCN(c2ccccn2)CC1 | 9 | -14 | 16µM* | -12 | ? | 18µM*
CCN(c1ccccc1)S(=O)(=O)c1cccc(C(=O)NCC(c2cccs2)N2CCOCC2)c1 (stereo not drawn) | 5 | 15 | ? | ? | 21µM* | -11%
Cc1oc(C(=O)Nc2ccc(O)cc2)cc1COc1ccccc1 | -1 | 32 | 16µM* | -6 | ? | 1%
NC(=O)NCCCC(=O)NCC(c1ccccc1Cl)c1c[nH]c2ccccc12 (stereo not drawn) | -1 | 19 | ? | 35 | ? | 0%
COc1ccc(OC)c(NC(=O)N2CCN(Cc3nc4ccc(C)cc4o3)CC2)c1 | 4 | . | -2% | . | ? | 0%
COc1ccc(-n2cc(C(=O)NC(C)c3ccccc3)c3ccccc3c2=O)cc1 (stereo not drawn) | 4 | . | ? | . | 18µM* | -4%
O=c1[nH]c(=O)n(CCCc2ccccc2)cc1-c1ccccc1 | 3 | 10 | -26% | 11 | -28% | 0%
Cc1ccc(CNc2nc3c(S(=O)(=O)c4ccc(C)c(C)c4)nnn3c3ccc(Cl)cc23)cc1 | 4 | . | ? | . | -25% | ?
C=CCNc1cccc(Br)c1 | 10 | 19 | -19% | 22 | -22% | 1%
S=C(NCCc1c[nH]c2ccccc12)NC1CCCC1 | 3 | 6 | -6% | 27 | 33% | .
Cc1cc(-c2ccc(Cl)cc2)n2nc(N)nc2n1 | -4 | 22 | -12% | -16 | -5% | 18µM*
CC(=O)Nc1ccc(OCc2cn(CC(=O)c3ccc(O)cc3)nn2)cc1 | -21 | -114* | -12% | -12 | -15% | 1%
O/N=C(\Cn1ccnc1)c1ccccc1 | 8 | 22 | -11% | 18 | 3% | .
CCOC(=O)CSc1nc2ccccc2n2cnnc12 | -9 | -51* | -2% | 15 | 2% | 0%
Cc1ccc(S(=O)(=O)NN2C(=O)c3ccccc3NC2c2ccccn2)cc1 (stereo not drawn) | 10 | -9 | -11% | -112* | 3% | .
CC1=C(C(=O)N(C(C)C)C(C)C)CC(CC(=O)NCCCCc2ccccc2)C(=O)N1Cc1ccc(C(C)(C)C)cc1 (stereo not drawn) | -8 | 0 | 21µM* | 0 | 23µM* | -4%
CSc1nc2[nH]c3c(c2c2ncnn12)CCCC3 | -9 | 34 | ? | -13 | 15µM* | -2%
CSc1nc(SCC(=O)NC(c2ccccc2)c2ccccc2)c2c3c(sc2n1)CN(C)CC3 | -8 | -92* | ? | ? | ? | 28µM*
SMILES | D3 ag | D3 antag | DT40 TDP1 no CPT | IL1B secr inh | DT40 TDP1 CPT | ClpP mod
O=C1c2ccccc2NC(c2ccc(Cl)cc2Cl)N1O (stereo not drawn) | 3 | -12 | 16µM* | 57 | ? | 3%
Cc1cccc(N(C)S(=O)(=O)c2nnc(NC(=O)C3CCCCC3)s2)c1 | 10 | . | ? | . | ? | -2%
CC(=O)N1CCC(N(CCN2CCOCC2)C(=S)Nc2ccc(C)cc2C)CC1 | -2 | 8 | -4% | -5 | -3% | .
O=C1C2C3CC(C(Br)C3Br)C2C(=O)N1c1ccccn1 (stereo not drawn) | -2 | 19 | -10% | 2 | -13% | -2%
O=C(CSc1cn(CC(=O)N2CCCCC2)c2ccccc12)NCc1ccccc1Cl | 7 | . | ? | . | 23µM* | -2%
O=C(COc1ccc(-c2ccccc2)cc1)NNC(=O)Nc1ccccc1 | -2 | -16 | -19% | 3 | -12% | -2%
Cc1cccc(N2C(=O)c3cccc4c(N)ccc(c34)C2=O)c1 | 7 | 6 | -26% | -58* | ? | .
CNC(=S)N(CCc1c(C)[nH]c2ccc(C)cc12)Cc1cccnc1 | -2 | -25 | -27% | -9 | -29% | 1%
CCc1ccc(S(=O)(=O)ON2C(=O)c3ccccc3C2=O)cc1 | -6 | -29 | 12µM* | -28 | 7.3µM* | .
O=P1(NC2CCCCC2)OCC2(CO1)COP(=O)(NC1CCCCC1)OC2 (stereo not drawn) | -9 | 1 | -12% | 7 | 8% | .
COc1cccc(CNC(=O)COC(=O)c2cc(Br)c(Br)s2)c1 | -8 | 37 | 1% | -13 | -9% | 2%
O=C(NN1CCOCC1)c1cc(-c2cccs2)nc2ccccc12 | 2 | 10 | ? | -5 | -17% | 10µM*
Cc1cc(C)cc(Nc2nc3ccccc3c(=O)[nH]2)c1 | 7 | 23 | ? | -5 | -30% | .
CC(C)c1ccc(/C=C2\SC(=S)N(CCC(=O)NCCCn3ccnc3)C2=O)cc1 | 8 | 1 | ? | -11 | ? | -3%
